# Tgondii IFNg: blocks Toxoplasma gondii growth in the presence of IFN-gamma | AID 1259416 | 69,000 tested, 3.8% active | Toxoplasma gondii growth in IFN-gamma-treated host cells; stronger effect = lower value | activity change, negative = inhibition, % (no concentration beside the values); in the data active = activity change below about -70%, passing the limit was not always enough;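 note: host cells are HeLa cells infected with Toxoplasma gondii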
# * = called active by the depositor; i = inactive. The entries come from a sample that favours hits as a whole.
SMILES,Tgondii IFNg
COc1ccc(C)cc1-c1ccc(C(N)=O)cn1,9
Cc1oc(-c2ccc(C(=O)NCCCc3ccccc3)cc2)nc1CN1CCc2ccccc21,122
Cc1cc(CN(C)CC(=O)NCCc2cccc(Cl)c2)n[nH]1,0
CCOc1ccccc1-c1noc(-c2c(O)c3ccc(F)cc3[nH]c2=O)n1,22
COc1ccc(Cc2nn3c(C(=O)c4cccs4)nn(-c4ccccc4)c3nc2=O)cc1,-94*
COc1ccc(C)cc1NC(=O)Nc1ccc(-c2nc(-c3cccc(Br)c3)co2)cc1,-50
Cc1cnn(Cc2nc(-c3ccc(NC(=O)CCc4ccccc4)cc3)oc2C)c1,-84*
COc1cccc(C(=O)NCCc2sc(-c3ccc(F)cc3)nc2C)c1OC,-10
Cc1ccc(Nc2nc(Nc3ccc(C)cc3)nc(Sc3nncn3C)n2)cc1,-75*
COc1ccc(C2(CNS(=O)(=O)c3ccccc3)CCCC2)cc1OC,-12
CN1CCn2c(-c3cnn(C)c3)cnc2C12CCN(CC1CC1)CC2,5
C[C@@H]1CCCCO[C@@H](CN(C)Cc2ccc(C(=O)O)cc2)[C@H](C)CN([C@H](C)CO)C(=O)c2cc(N(C)C)ccc2O1,65
CCc1ccc(C2c3[nH]c4ccccc4c3CCN2C(=O)CSC)cc1 (configuration not stated),1
O=C(Nc1cccc(-c2nc3ccccc3s2)c1)c1cccc2ccccc12,-7
COc1nc(OC)nc(-c2c[nH]c3ccc(C)cc23)n1,-87*
Cc1c(-c2ccccc2)n(-c2ccccc2)c2ccccc12,-90*
Cn1nc(-c2ccc(-c3ccnc(SCc4ccccc4)n3)s2)cc1C(F)(F)F,-97*
Cc1ccc(-c2nc(CN3CCN(C(=O)Nc4cccc(C)c4)CC3)c(C)o2)cc1,1
Cc1cc(C(F)(F)F)nc(CCNC2CCC(=O)N(CC3CC3)CC2)n1 (configuration not stated),9
COc1ccc(C2(NCc3ccc(-n4ccnc4C)cc3)CCCC2)cc1,-47
O=C(Nc1cc(C(F)(F)F)cc(C(F)(F)F)c1)c1csc(-c2ccc(Cl)cc2)c1,48
O=S(=O)(NCc1ccc2c(c1)OCO2)c1cc(Cl)sc1Cl,-55
C[C@H](CO)N1C[C@H](C)[C@@H](CN(C)C(=O)c2ccccc2)Oc2ncc(C#Cc3ccccc3)cc2C1=O,-88*
CC(=O)Nc1ccc(-c2c(-c3ccccc3)ncn2Cc2ccco2)cc1,-3
CC(C)(C)c1cc(C2=NNC(O)(C(F)(F)F)C2)c2c(c1)C(C)(C)CC2 (configuration not stated),-100*
SMILES,Tgondii IFNg
O=C(Nc1ccccc1CN1CCCC1)c1ccc(Cn2cnnn2)cc1,9
COc1ccc(CCN2C(=O)CSC2c2ccc(OC)c(OC)c2)cc1OC (configuration not stated),-29
CCCCOc1ccc(C(=O)NCCc2csc(-c3ccc(Cl)cc3)n2)cc1,-49
O=C(Nc1ccccc1Sc1c(Cl)cncc1Cl)c1cccs1,-68
Cc1cccc(-c2ccc([C@H]3[C@H]4CN(S(=O)(=O)c5ccccc5F)CCCCN4[C@H]3CO)cc2)c1,-40
Cc1oc(-c2ccc(C(=O)NCCc3ccccc3)cc2)nc1CN1CCN(c2ccccc2)CC1,-59
Cc1onc(-c2ccccc2)c1NC(=O)NCc1csc(-c2cccs2)n1,7
CCN1C(=O)CCc2cc(NC(=O)CCCc3ccccc3)ccc21,20
C[C@H](CO)N1C[C@H](C)[C@H](CN(C)C(=O)Cc2cccnc2)Oc2cc(C#Cc3ccccc3F)ccc2S1(=O)=O,-89*
Cc1ccc(CNC(=O)CCC2CCCN(c3nc4ccccc4s3)C2)o1 (configuration not stated),11
COc1ccc(-c2ncnc3c2c(C(=O)N2CCCC2)c2ccccn23)cc1,-50
COc1cccc(-c2nc3c(s2)CN(S(=O)(=O)c2ccccc2Cl)CC3)c1,-102*
CN(Cc1cc(-c2ccccc2)no1)Cc1ccc(C2CCCO2)s1 (configuration not stated),-38
O=C(c1cc2c(c3ccccc3n2CC2CC2)n1-c1ncccn1)N1CCCCC1,-9
O=S(=O)(c1ccc(F)cc1)N1C2CCC1c1snnc1C2 (configuration not stated),-21
CN(C)C(=O)N1CCCn2cnc(CS(C)(=O)=O)c2C1,-2
COc1ccc(C2CCCN2C(=O)c2ccc(F)c(-n3nc(C)cc3C)c2)cc1OC (configuration not stated),-7
CCCCCCCCCCC[C@@H](C[C@@H]1OC(=O)[C@H]1CCCCCC)OC(=O)[C@H](CC(C)C)NC=O,-82*
CCCCC(=O)O[C@H]1CC[C@H]2[C@@H]3CCc4cc(O)ccc4[C@H]3CC[C@]12C,-35
CCCCN(CC)c1nc(-c2ccc(OC)cc2)nc2ccccc12,-5
CC(C)Oc1ccc(CNC(=O)c2nc(N3CCOCC3)c3ccccc3n2)cc1,-79*
CCN1c2cc(C)ccc2-n2cccc2C12CCN(C(=O)Nc1cccc(C(F)(F)F)c1)CC2,-111*
Cc1nn(-c2cc(N3CCCCC3)ncn2)c(C)c1CCC(=O)NC1CCCC1,-13
COc1ccc(O)c(C2=Nc3ccccc3N=C(c3ccccc3)C2)c1,167
Cc1ccc(NC(=O)CCNS(=O)(=O)c2ccccc2)c(C(=O)c2ccccc2)c1,-1
SMILES,Tgondii IFNg
Cc1nnsc1C(=O)N(Cc1ccccc1)C(C)C,-6
O=C(Cn1cnc2ccccc21)N1CC[C@@H](c2ccc3c(c2)OCO3)[C@H](O)C1,16
COc1cc(-c2ccn[nH]2)ccc1NC(C)=O,-46
CCCCCOc1ccc(C(=O)c2ccccc2)cc1,-11
CN(Cc1ccc2c(c1)OCO2)Cc1nc(-c2cccnc2)no1,6
O=C1CCC(CCC(=O)N2CCC(C(O)c3cccnc3)CC2)(Cc2cccc3ccccc23)N1 (configuration not stated),13
COc1ccc(C(=O)NCCc2sc(-c3cccc(C)c3)nc2C)cc1,224
CCOC(=O)C1(CCOC)CCCNC1 (configuration not stated),8
CCOc1ccc(NC(=S)Nc2cc(-c3cccs3)[nH]n2)cc1,89
COC(=O)C1(Cc2ccccc2F)NC(=O)CC2CCC1N2Cc1ccccc1 (configuration not stated),-77*
